Screens from PubChem.
VP16 counter – inhibits Gal4-VP16 luciferase reporter, ROR gamma counter-screen. Drosophila S2 Gal4-VP16 UAS-luciferase, luminescence, 20 h. AID 2546. Potency, µM (top dose mostly 53.6 µM), for the others: at the top dose activity, negative = inhibition, hits mostly inhibitors. 310,000 tested, 3.5% active;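 also: Gal4-VP16 expression switched on by copper sulfate through the metallothionein promoter; nearly all actives have a fitted effect of over 50% in size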
TDP1 cell CPT – growth inhibition of DT40 Tdp1-/-;hTDP1 cells with camptothecin (screen for TDP1 inhibitors) | Potency, µM (highest dose often 46.2 µM), for inactives: at the top dose activity change, negative = growth inhibition, hits mostly inhibitors | chicken DT40 Tdp1-/-;hTDP1 cells + 20 nM CPT, ATP luminescence, 48 h | 420,000 tested, 12% active | AID 686979; also: nearly all actives have a fitted effect of over 55% in size
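Cell growth measured by CellTiter-Glo luminescence after a minimum 48 h, 37 C compound exposure with 20 nM CPT in Tdp1-knockout DT40 cells stably expressing hTDP1, seeded 400/well; qHTS titration format.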
DT40 TDP1 no CPT – qHTS for Inhibitors of human tyrosyl-DNA phosphodiesterase 1 (TDP1): qHTS in cells in absence of CPT; DT40 Tdp1-/- hTDP1 cells, no CPT, ATP luminescence, 48 h; Potency, µM (doses to about 46.2 µM), for inactives: at the top dose activity change, negative = growth inhibition, actives largely listed as inhibitors; 420,000 tested, 15% active; also: nearly all actives have a fitted effect of over 55% in size
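Chicken DT40 Tdp1-/- cells complemented with human TDP1, screened without camptothecin (DMSO vehicle only), 400 cells/well. Compounds pin-transferred, cells incubated at 37 °C for at least 48 hr. Growth read as ATP-dependent luminescence (CellTiter-Glo, 30 min at RT).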
RORg inh – ROR gamma (mouse) transcription inhibition | P51450 | Drosophila S2 Gal4-RORgamma UAS-luciferase reporter, 20 h | Potency, µM (titrated, usually from 53.6 µM), without a hit: at the top dose activity change, negative = inhibition, usual class: inhibitors | 310,000 tested, 5.4% active | AID 2551; also: nearly all actives have a fitted effect of over 60% in size
Target sequence (P51450 whole entry, looked up, the tested form may be a part): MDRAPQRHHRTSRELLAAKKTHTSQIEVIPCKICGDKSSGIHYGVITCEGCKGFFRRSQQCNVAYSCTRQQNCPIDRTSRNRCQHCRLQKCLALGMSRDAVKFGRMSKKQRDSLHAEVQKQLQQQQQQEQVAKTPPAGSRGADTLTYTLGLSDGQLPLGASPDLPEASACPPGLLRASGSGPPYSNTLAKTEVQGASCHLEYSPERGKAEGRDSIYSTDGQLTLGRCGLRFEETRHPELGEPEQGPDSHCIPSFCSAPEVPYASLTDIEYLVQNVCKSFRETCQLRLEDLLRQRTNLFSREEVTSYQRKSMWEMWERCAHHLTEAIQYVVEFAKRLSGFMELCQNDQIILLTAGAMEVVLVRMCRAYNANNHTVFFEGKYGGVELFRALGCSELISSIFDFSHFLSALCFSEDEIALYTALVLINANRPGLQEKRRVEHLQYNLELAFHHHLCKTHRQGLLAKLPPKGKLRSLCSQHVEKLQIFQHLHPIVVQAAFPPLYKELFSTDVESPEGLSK
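Schneider cells (Drosophila), stable Gal4 DBD–ROR gamma + UAS-luc; 1 hr cmpd preincubation; Cu2+ induction 700 uM final; 20 hr ambient; luminescence.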
ALOX12 inh – ALOX12 (human) lipoxygenase inhibition; Potency, µM (top dose mostly 108 µM), for the others: top-dose activity change, negative = inhibition, hits mostly inhibitors; purified 12hLO, xylenol orange hydroperoxide absorbance; 580,000 tested, 1.1% active
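Purified human 12hLO at 150 nM in 25 mM Hepes, 0.01% Triton X-100, pH 7.0, preincubated 15 min at room temperature with compound. Reaction started with 40 uM arachidonic acid, 30 min at room temperature. Hydroperoxide measured by Fe-xylenol orange, 573/405 nm absorbance ratio.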
ELG1 DNA repair – ELG1-dependent DNA repair inhibition. 330,000 tested, 2.3% active. Potency, µM (series often up to 46.1 µM), inactives show top-dose activity change, negative = inhibition, usual class: inhibitors. HEK293T ELG1-luciferase reporter, luminescence, 16 h; DNA damage induced by 5-fluorouridine. AID 504467; also: nearly all actives have a fitted effect of over 55% in size
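Overnight (16 hr) co-exposure of 2,000 cells/well to 5-fluorouridine and compound at 37 °C preceded detection. Luciferase was quantified via ONE-Glo luminescence; loss of signal denotes inhibition.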
Active calls of the source: *; ? = inconclusive; / = no result shown; [ ] = remark or other dose. Only some compounds are listed: those with a hit (about 15% of all), similar ones and a draw of the others. Calls follow the shape of the dose curve; as a rule, active = well fitted curve in the direction sought with a large enough effect; inconclusive = small, poorly fitted or top-dose-only effect, or another doubt; inactive = no such curve, though single readings can be large; an effect the other way counts as inactive or inconclusive. % is scaled to controls: 0 for no effect and ±100 for the full control effect; potency is read from the fitted curve at half-maximal effect.

SMILES	VP16 counter	TDP1 cell CPT	DT40 TDP1 no CPT	RORg inh	ALOX12 inh	ELG1 DNA repair
CCC1(C)N=C(N)Nc2nc3cc(C)c(C)cc3n21 (stereo not drawn)	-2%	9.2µM*	9.2µM*	16%	0%	-2%
CC(NC(=O)CCCCCNC(=O)N1CCn2c1nc1ccccc12)c1ccccc1 (stereo not drawn)	0%	15µM*	-36%	40%	-1%	?
Fc1ccc(-c2noc3ncnc(NCCc4ccccc4)c23)cc1	/	?	16µM*	/	-13%	/
Cc1cc(C)n(Cc2ccc(C(=O)N3CCC(c4noc(-c5cccnc5)n4)C3)o2)n1 (stereo not drawn)	/	/	/	/	-8%	/
Cc1ccc(C(=O)CN2C(=O)c3ccccc3S2(=O)=O)cc1	?	28%	7%	2.2µM*	0%	?
CCS(=O)(=O)N1Cc2ccccc2CC1C(=O)Nc1nc2ccccc2[nH]1 (stereo not drawn)	-26%	-19%	-21%	?	4%	?
Cc1ccc(CN2C[C@@H]3C(=O)N(C)C(=O)[C@@H]3C2)cc1C	/	/	/	/	54%	/
CCC(CC)C1C(C#N)=C(N)Oc2n[nH]c(C)c21 (stereo not drawn)	7%	18µM*	16µM*	-17%	-30%	0%
CC1CN(C(=O)Nc2ccc(C(=O)NCc3cccc(F)c3)cc2)c2ccccc2S1 (stereo not drawn)	/	?	18µM*	/	0%	/
COc1cc(-c2noc(-c3ccc(N4CCOCC4)c([N+](=O)[O-])c3)n2)cc(OC)c1OC	/	?	5.2µM*	/	-9%	/
CC(C)NC(=O)C(=O)N1CCN(c2ccnc3c(F)ccc(F)c23)CC1	/	/	/	/	-1%	/
COC(=O)c1ccc(COC(=O)C(NC(=O)Cc2ccccc2)C(C)C)cc1 (stereo not drawn)	/	-27%	16µM*	/	1%	-2%
CN(C)S(=O)(=O)c1cccc(NC(=O)CCc2nc3sc4c(c3c(=O)[nH]2)CCCC4)c1	/	16µM*	?	/	249%	11µM*
CC1CCCN(C(=O)CCc2c[nH]c3ccccc23)C1 (stereo not drawn)	/	/	/	/	8%	/
Cc1ccc(C(=O)COC(=O)c2cc3ccccc3oc2=O)cc1	/	/	/	/	-3%	/
COc1cc(NC(=S)NC2CC2)c(OC)cc1Cl	?	?	?	10µM*	?	?
Cc1nc2ccccc2oc1=O	-3%	/	/	-4%	/	/
CC(C)(C)OC(=O)[C@H](Cc1ccccc1)NC(=O)c1nc[nH]c1C(=O)NCc1ccccc1	16µM*	?	-30%	11µM*	-1%	-15%
CCOc1ccc(NC(=O)[C@@H]2CCCN2C(=O)c2cccs2)cc1S(=O)(=O)N1CCCCC1	/	-2%	7%	/	393%	-22%
Cn1ccc2c(-c3cccc4ccccc34)cc3c(c21)C1CCC3C1 (stereo not drawn)	/	-51%	?	/	0%	/
COc1ccc(N/C=C/C(=O)c2sc(-c3ccccc3)nc2C)cc1	-3%	16µM*	21µM*	5%	-3%	-18%
O=c1c2nc(Nc3cccnc3)ccc2ncn1-c1ccccc1	/	/	/	/	45%[176 µM]	/
O=C(CCl)Nc1cccc(S(=O)(=O)NC2=NCCCCC2)c1	/	3.7µM*	5.2µM*	/	-79%	?
CN(C)c1cccc(C(=O)NNC(=O)c2ccccc2F)c1	/	/	/	/	3%	/
